{"source": "ChEMBL document CHEMBL4513216", "about": "“Probing the Open Global Health Chemical Diversity Library for Multistage-Active Starting Points for Next-Generation Antimalarials” (ACS Infect Dis, 2020)", "note": "The whole screen tested about 69,000 compounds, of which about 8,600 (12%) showed an effect of 50% or more. The list comes from a sample in which strong results are over-represented; it also holds similar structures and randomly drawn compounds."}
{"system": "Plasmodium berghei", "experiment": "Screen against P. berghei liver stage (PbLuc), transformed with Luciferase, at 10uM", "type": "functional, HepG2", "conditions": "tested at 10 uM", "units": {"INHIBITION": "%"}}
{"smiles": "O=S(=O)(C1CC1)N1CCO[C@H]2[C@H](OCC3CC3)CC[C@@H]21", "INHIBITION": -2.35}
{"smiles": "CCCS(=O)(=O)N1CCC2(CC1)CC(=O)N(Cc1cc(F)cc(F)c1)C2", "INHIBITION": 17.1}
{"smiles": "CCN(Cc1cnn(C)c1)C[C@H]1CC[C@@H](Cc2ccc(CO)cc2)O1", "INHIBITION": -5.78}
{"smiles": "CCN(C)[C@H]1CN(C(=O)c2cccc(N3CCS(=O)(=O)CC3)c2)C[C@@H]1O", "INHIBITION": 8.74}
{"smiles": "Cc1ccc(CC(=O)NC(C)C(=O)N2CCS(=O)(=O)CC2)s1", "note": "(stereo not drawn)", "INHIBITION": 76.2}
{"smiles": "c1cncc(COCc2cncc3c2CCN(Cc2ccoc2)C3)c1", "INHIBITION": 54.8}
{"smiles": "COc1cc2c(c(OC)c1OC)CCN(CCn1nc(C)cc1C)CC2", "INHIBITION": 36.3}
{"smiles": "Cc1noc(Cl)c1CCC(=O)N1CCC(Nc2cccnn2)CC1", "INHIBITION": -5.07}
{"smiles": "COc1ccc([C@@H]2CN(Cc3cccnc3N)C[C@H]2N(C)C)cc1", "INHIBITION": 30.3}
{"smiles": "Clc1ccc(Cc2nc(CNCCn3cccn3)cs2)cc1", "INHIBITION": 16.6}
{"smiles": "CC(C)n1cnnc1C1CCCN(S(=O)(=O)CCCF)C1", "note": "(stereo not drawn)", "INHIBITION": 39.7}
{"smiles": "CCOCC1CN(C(=O)N2CCCC2)Cc2cnn(C)c21", "note": "(stereo not drawn)", "INHIBITION": 21.4}
{"smiles": "O=C(COc1ccccc1)N(Cc1ccncc1)C1CC1", "INHIBITION": 61.9}
{"smiles": "Cn1cc(NC(=O)CNC(=O)N2CCN(c3ccc(Cl)cc3)CC2)cn1", "INHIBITION": 28.5}
{"smiles": "N#Cc1ccccc1CN1CCC(CN2CCOCC2)C1", "note": "(stereo not drawn)", "INHIBITION": -19.8}
{"smiles": "O=C(c1ccccn1)N1CCC(Oc2cccnc2)CC1", "INHIBITION": -10.4}
{"smiles": "CN(C)Cc1cnc2n1CCN(C(=O)C1CC=CC1)CC2", "INHIBITION": 36.9}
{"smiles": "CNC(=O)c1ccc(S(=O)(=O)NCc2cccnc2N(C)C)cc1", "INHIBITION": 29.7}
{"smiles": "O=C(c1ccccc1-n1cccn1)N1CCC(Nc2cccnn2)CC1", "INHIBITION": -92.9}
{"smiles": "O=C(c1ccco1)N1CCC12CCN(c1ncc(F)cn1)CC2", "INHIBITION": 58}
{"smiles": "CC(Cn1ccnc1)NC(=O)NCc1cccnc1OC1CCCC1", "note": "(stereo not drawn)", "INHIBITION": 17.4}
{"smiles": "CN(C(=O)CSc1ncc[nH]1)c1ccccc1", "INHIBITION": 49.6}
{"smiles": "COc1cc(CNCCn2cc(C)cn2)c2c(c1)CC(C)O2", "note": "(stereo not drawn)", "INHIBITION": 75.2}
{"smiles": "CC(C)CC(=O)N1CCCC1c1cc(CO)[nH]n1", "note": "(stereo not drawn)", "INHIBITION": -0.7}
{"smiles": "CC(C)(C)CC(=O)NCC(=O)Nc1ccn(Cc2cccnc2)n1", "INHIBITION": 21.6}
{"smiles": "COCCN1CCC(CNc2cnc3ccccc3n2)CC1", "INHIBITION": 46.1}
{"smiles": "CC(C)C(O)CNC(=O)Nc1cnn(Cc2ccccc2)c1", "note": "(stereo not drawn)", "INHIBITION": 4.82}
{"smiles": "CN(C)C(C(=O)NCc1cc(C(C)(C)C)n[nH]1)c1ccc(F)cc1", "note": "(stereo not drawn)", "INHIBITION": 50.2}
{"smiles": "CN(C)c1ncccc1CNS(=O)(=O)c1cc(F)cc(F)c1", "INHIBITION": -10.1}
{"smiles": "O=C(c1cccc(Oc2ccccc2)c1)N1CCCC(O)(CO)CC1", "note": "(stereo not drawn)", "INHIBITION": 16.1}
{"smiles": "CCN(Cc1cn(CC2CCNCC2)nn1)CC1CCCO1", "note": "(stereo not drawn)", "INHIBITION": -16.3}
{"smiles": "CCO[C@@H]1CC[C@H]2[C@H]1OCCN2Cc1ccoc1", "INHIBITION": 35.8}
{"smiles": "CNS(=O)(=O)c1ccc(CN2CCC(c3ccncc3)CC2)cc1", "INHIBITION": 54.1}
{"smiles": "Cc1noc(C)c1CC(=O)Nc1ccn(CC(N)=O)n1", "INHIBITION": 37.6}
{"smiles": "c1csc(CN(Cc2ccsc2)CC2CCCO2)n1", "note": "(stereo not drawn)", "INHIBITION": -12.2}
{"smiles": "CN1CCN(c2cnn(Cc3ccc(S(C)(=O)=O)cc3)c(=O)c2)CC1", "INHIBITION": 51.5}
{"smiles": "CC(NC(=O)NC1CCN(Cc2ccncc2)CC1)c1ccccc1F", "note": "(stereo not drawn)", "INHIBITION": 68.9}
{"smiles": "O=C(NCCO)Nc1cccc(Cl)c1SC(F)F", "INHIBITION": 13}
{"smiles": "Cc1cc(C)nc(Nc2cc(C3CCCN(C)C3)nc(C)n2)n1", "note": "(stereo not drawn)", "INHIBITION": 46.1}
{"smiles": "Cc1nc(CN2CCN(c3ccc(SC(C)C)nn3)CC2)cs1", "INHIBITION": -4.13}
{"smiles": "CC(C)N1CCN(C)CC1c1nnc2ccc(C(=O)N3CCCC3)cn12", "note": "(stereo not drawn)", "INHIBITION": 82.8}
{"smiles": "CCN1CCN(C2CCN(Cc3noc(C)n3)CC2)C1=O", "INHIBITION": 51.2}
{"smiles": "Cc1cnc(N2CCC3(CC2)CN(c2ccsc2)C(=O)CO3)nc1", "INHIBITION": 53.9}
{"smiles": "CC(C)CC(=O)N1CCCn2cnc(CNS(C)(=O)=O)c2C1", "INHIBITION": -3.33}
{"smiles": "COCCN(C)C[C@@H]1CN(C(=O)c2ccc(OC)c(F)c2)C[C@@H]1CO", "INHIBITION": 0.29}
{"smiles": "Cc1cn2c(n1)CCC(NC(=O)c1cc(C3CC3)[nH]n1)C2", "note": "(stereo not drawn)", "INHIBITION": -1.14}
{"smiles": "COc1ccsc1C(=O)NCCNc1ccccc1", "INHIBITION": -33}
{"smiles": "COCCNC(=O)Cn1cc(OCc2ccc(F)cc2)c(=O)cc1CO", "INHIBITION": 26.9}
{"smiles": "CCc1nc(C2CCCN2CC(=O)NCCOc2ccccc2)no1", "note": "(stereo not drawn)", "INHIBITION": -2.95}
{"smiles": "Cc1csc(N2CCN(Cc3cnc4c(c3)c(C)nn4C)CC2)n1", "INHIBITION": 24}
{"smiles": "Cn1cc(NC(=O)NCc2ccsc2)ccc1=O", "INHIBITION": 16.1}
{"smiles": "CCN(CC)CCNC(=O)c1cc(OC)c2ccoc2c1", "INHIBITION": 31.1}
{"smiles": "Cc1ccc(C(=O)O)cc1-c1cccc2c1CCNC2", "INHIBITION": 15.8}
